Experimental findings from PubChem BioAssay (NCI) are described below.

This is part of a sample that, as a whole, favours compounds with a hit. Of some 83,000 tested, about 20% had one in any assay.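 Interpretation: 100, growth as untreated; towards 0, rising growth inhibition; 0, no net growth; 0 to -100, cell death. Compounds scoring below 10 were considered active.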 A number with no mark means an inactive call. Calls of active or inactive are those of the source.

Among the test systems are DU-145 prostate; K-562 leukemia; MALME-3M melanoma; MDA-MB-231 breast; RXF 393 renal; SF-268 CNS; SF-295 CNS; SF-539 CNS; UACC-257 melanoma; M14 melanoma; HCT-15 colon; HT29 colon; SNB-75 CNS; SNB-19 CNS; U251 CNS; PC-3 prostate; SK-MEL-5 melanoma; UACC-62 melanoma; LOX IMVI melanoma; SK-MEL-28 melanoma.
What all share (experiment): NCI-60 one-dose screen, 48 h (100 = growth as untreated, 0 = no growth, -100 = all killed)
Holding throughout (details): 10 µM unless noted

Turning to `CCN(CC)c1ccc(C2CC(c3cc(OC)c(OC)c(OC)c3)=NN2)cc1` (stereo not given), the growth in the assay on DU-145 prostate is -36.1% (active); in the assay on K-562 leukemia it was 5.52% (active); with MALME-3M melanoma it was 108%; in the assay with MDA-MB-231 breast, 31.7%; with RXF 393 renal, -20.9% (active); in the assay on SF-268 CNS, 28.1%. For the same compound, the growth was 33.9% with SF-295 CNS; -43.1% (active) with SF-539 CNS; 30.8% in the assay with UACC-257 melanoma; 5.55% (active) with M14 melanoma; 36.1% in the assay with HCT-15 colon; -3.21% (active) in the assay with HT29 colon. The growth is 18.7% in the assay on SNB-75 CNS; 14% in the assay with SNB-19 CNS; 33% with U251 CNS; 26.3% in the assay with PC-3 prostate; -26.4% (active) with SK-MEL-5 melanoma; 48.5% with UACC-62 melanoma. In addition, the growth with LOX IMVI melanoma was 40.5%; in the assay with SK-MEL-28 melanoma, 64.8%.
In the case of `COc1ccc(/C=C/C(=O)c2ccc(NC(=O)CSc3nnc(-c4cc(OC)c(OC)c(OC)c4)o3)cc2)cc1`, the growth is 4.04% (active) in the assay with DU-145 prostate; -52.2% (active) with K-562 leukemia; -70.7% (active) in the assay with MALME-3M melanoma; -80.7% (active) in the assay on MDA-MB-231 breast; -84.3% (active) with RXF 393 renal; -76.7% (active) with SF-268 CNS. Further, the growth in the assay with SF-295 CNS is 57.6%; in the assay with SF-539 CNS it was -90.3% (active); in the assay on UACC-257 melanoma it was 40.1%; with M14 melanoma, -60.1% (active); in the assay with HCT-15 colon, -79.6% (active); in the assay with HT29 colon it was -80.9% (active). For the same compound, the growth is -89.7% (active) with SNB-75 CNS; -48.7% (active) in the assay with SNB-19 CNS; -90.1% (active) with U251 CNS; -34.7% (active) in the assay on PC-3 prostate; -84.2% (active) in the assay with SK-MEL-5 melanoma; -46.3% (active) with UACC-62 melanoma. Besides, the growth was -69.4% (active) with LOX IMVI melanoma and -21% (active) with SK-MEL-28 melanoma.
For the compound `C#CC(=O)/C=C/CCCCCCC#CC(=O)CCC(=O)C#CCCCCCC/C=C/C(=O)C#C`, the growth with DU-145 prostate was 35.3%; in the assay on K-562 leukemia, 0.258% (active); in the assay with MALME-3M melanoma it was -68.3% (active); in the assay with MDA-MB-231 breast, -6.98% (active); in the assay with RXF 393 renal, -36.7% (active); with SF-268 CNS, 22.5%. Further, the growth with SF-295 CNS was 71.7%; in the assay with SF-539 CNS it was -34.5% (active); in the assay on UACC-257 melanoma, 62.9%; with M14 melanoma, -19.2% (active); in the assay with HCT-15 colon, 12.4%; with HT29 colon, 6.4% (active). Further, the growth in the assay on SNB-75 CNS is 56%; in the assay with SNB-19 CNS, 32%; in the assay with U251 CNS it was 18%; with PC-3 prostate, 12.2%; in the assay on SK-MEL-5 melanoma it was 52.8%; in the assay with UACC-62 melanoma, 5.38% (active). In addition, the growth in the assay with LOX IMVI melanoma is -70.2% (active); in the assay on SK-MEL-28 melanoma it was 12.8%.
For `O=C(Nc1cccc(-n2ccc3c(NC(=O)c4ccccc4)nccc32)c1)c1cccc(C(F)(F)F)c1`, the growth is -10.9% (active) in the assay on DU-145 prostate; 12.1% in the assay on K-562 leukemia; 48.3% in the assay with MALME-3M melanoma; 3.85% (active) in the assay with MDA-MB-231 breast; -49.4% (active) in the assay on RXF 393 renal; 14.8% with SF-268 CNS. The growth in the assay with SF-295 CNS is -8.39% (active); in the assay on SF-539 CNS, 4.4% (active); in the assay on UACC-257 melanoma, 42.4%; in the assay on M14 melanoma it was 7.48% (active); in the assay with HCT-15 colon, 9.77% (active); in the assay on HT29 colon it was -13.2% (active). The growth was 44.6% with SNB-75 CNS; 28.5% with SNB-19 CNS; 7.1% (active) with U251 CNS; 33.2% in the assay with PC-3 prostate; -45.4% (active) in the assay with SK-MEL-5 melanoma; 29.6% in the assay on UACC-62 melanoma. For the same compound, the growth in the assay with LOX IMVI melanoma is 8.39% (active); in the assay with SK-MEL-28 melanoma, 40.9%.
With `O=C(COc1ccc(Cl)cc1Cl)N1N=C(c2ccc(Cl)cc2Cl)CC1(O)c1cc(F)c(Cl)cc1Cl` (stereo not given), the growth is 123% in the assay with DU-145 prostate; 64.4% in the assay on K-562 leukemia; 129% with MALME-3M melanoma; 136% with MDA-MB-231 breast; 134% with RXF 393 renal; 103% in the assay with SF-268 CNS. For the same compound, the growth in the assay with SF-295 CNS is 117%; in the assay with SF-539 CNS, 112%; with UACC-257 melanoma it was 99%; in the assay on M14 melanoma, 94.1%; in the assay with HCT-15 colon, 158%; in the assay on HT29 colon it was 116%. Also, the growth was 108% in the assay with SNB-75 CNS; 88% in the assay on SNB-19 CNS; 131% in the assay on U251 CNS; 102% in the assay on PC-3 prostate; 80.8% in the assay on SK-MEL-5 melanoma; 156% in the assay with UACC-62 melanoma. The growth was 128% in the assay with LOX IMVI melanoma and 141% in the assay on SK-MEL-28 melanoma.
For the compound `Cc1nc(N)nc(SCc2ccccc2)c1Br`, the growth is 104% in the assay with DU-145 prostate; 88.4% with K-562 leukemia; 92.6% in the assay on MALME-3M melanoma; 91.1% in the assay with MDA-MB-231 breast; 89.6% in the assay with RXF 393 renal; 96.1% with SF-268 CNS. Also, the growth is 99.1% in the assay with SF-295 CNS; 96.4% in the assay on SF-539 CNS; 74.1% in the assay on UACC-257 melanoma; 104% with M14 melanoma; 102% in the assay with HCT-15 colon; 92.8% in the assay on HT29 colon. Besides, the growth is 87.3% in the assay on SNB-75 CNS; 99.3% in the assay with SNB-19 CNS; 85.4% with U251 CNS; 83.8% with PC-3 prostate; 88.4% in the assay on SK-MEL-5 melanoma; 75.8% in the assay on UACC-62 melanoma. Also, the growth was 95.7% in the assay with LOX IMVI melanoma and 106% in the assay on SK-MEL-28 melanoma.
Consider `CC1(C)Cc2c(Br)c(Br)c(Br)c(OCC(O)CN3CCN(c4ccccn4)CC3)c2O1` (stereo not given), for which the growth was 106% in the assay with DU-145 prostate; 36.4% in the assay on K-562 leukemia; 88.2% with MALME-3M melanoma; 57.4% in the assay on MDA-MB-231 breast; 99.7% in the assay on RXF 393 renal; 79.1% with SF-268 CNS. The growth in the assay with SF-295 CNS is 81.5%; with SF-539 CNS, 95.1%; with UACC-257 melanoma it was 105%; in the assay on M14 melanoma it was 99.2%; in the assay with HCT-15 colon, 79.7%; in the assay with HT29 colon, 69.7%. The growth is 187% in the assay on SNB-75 CNS; 101% in the assay with SNB-19 CNS; 82.3% in the assay on U251 CNS; 48.5% in the assay with PC-3 prostate; 63.5% with SK-MEL-5 melanoma; 92.9% in the assay with UACC-62 melanoma. The growth in the assay on LOX IMVI melanoma was 68.6%; in the assay with SK-MEL-28 melanoma, 115%.
Take `O=C1C(Cl)=C(Nc2ccccc2)C(=O)C(Cl)=C1Nc1ccccc1`: the growth in the assay on DU-145 prostate was 121%; in the assay with K-562 leukemia it was 103%; in the assay with MALME-3M melanoma it was 119%; in the assay with MDA-MB-231 breast it was 121%; with RXF 393 renal it was 116%; in the assay on SF-268 CNS it was 105%. Besides, the growth is 114% in the assay with SF-295 CNS; 106% in the assay on SF-539 CNS; 107% in the assay on UACC-257 melanoma; 113% in the assay on M14 melanoma; 109% in the assay with HCT-15 colon; 112% in the assay on HT29 colon. Further, the growth in the assay on SNB-75 CNS is 113%; with SNB-19 CNS it was 129%; with U251 CNS, 104%; in the assay on PC-3 prostate it was 109%; with SK-MEL-5 melanoma it was 112%; in the assay on UACC-62 melanoma it was 111%. The growth is 96.9% in the assay on LOX IMVI melanoma and 119% with SK-MEL-28 melanoma.
